Experimental findings from PubChem BioAssay (NCI) are described below.

Some test systems named below: SR leukemia; RPMI-8226 leukemia; OVCAR-8 ovarian; OVCAR-5 ovarian; OVCAR-4 ovarian; SK-OV-3 ovarian; IGROV1 ovarian; OVCAR-3 ovarian; HS 578T breast; T-47D breast; BT-549 breast; MDA-MB-435 melanoma; SW-620 colon; MCF7 breast; HCT-116 colon; HCC-2998 colon; KM12 colon; MDA-MB-468 breast; NCI/ADR-RES ovarian.
Holding throughout (assay): NCI-60 one-dose screen, 48 h (100 = growth as untreated, 0 = no growth, -100 = all killed)
Conditions in all cases: 10 µM unless noted

SMILES strings stand for the structures. Compounds without any hit were thinned out: in the full panel of roughly 83,000, 20% have a hit.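 In brief: 96-well plates, 48 h treatment, single concentration, percent growth endpoint.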 Values without a mark were called inactive. Activity calls are given as the source filed them. Rule for the calls: active = growth percent below 10; inactive = the rest.

`CN1CCN(/C(=N\c2sc(-c3ccccc3)nc2-c2ccccc2)c2ccccc2)CC1`: the growth was 21.1% in the test with SR leukemia; 34.6% with RPMI-8226 leukemia; 97.6% with OVCAR-8 ovarian; 70% in the test on OVCAR-5 ovarian; 89.4% with OVCAR-4 ovarian; 105% in the test on SK-OV-3 ovarian. For the same molecule, the growth with IGROV1 ovarian was 82.5%; in the test on OVCAR-3 ovarian, 111%; with HS 578T breast, 88.7%; with T-47D breast, 76.2%; with BT-549 breast, 77.5%; in the test with MDA-MB-435 melanoma, 79.7%. The growth in the test with SW-620 colon is 79.5%; in the test on MCF7 breast, 75.1%; with HCT-116 colon, 54.4%; in the test with HCC-2998 colon, 77.5%; in the test with KM12 colon it was 24.5%; in the test with MDA-MB-468 breast it was 71.6%.
With `COc1cc(C2CC(c3cc(OC)c(OC)c(OC)c3)=NN2C(C)=O)ccc1OCc1ccccc1` (centres undefined), the growth in the test on SR leukemia is 32.1%; in the test on RPMI-8226 leukemia, 24.2%; in the test with OVCAR-8 ovarian, 46.7%; in the test with OVCAR-5 ovarian, 59.8%; in the test with OVCAR-4 ovarian it was 22.3%; in the test with SK-OV-3 ovarian, 71.3%. Further, the growth with IGROV1 ovarian is 42.9%; in the test with OVCAR-3 ovarian, 41%; with HS 578T breast, 41%; in the test on T-47D breast it was 2.7% (active); in the test on BT-549 breast it was 17.4%; in the test with MDA-MB-435 melanoma, 44.6%. Moreover, the growth is 55.1% with SW-620 colon; 17.1% with MCF7 breast; 24.3% with HCT-116 colon; 71.2% in the test with HCC-2998 colon; 33.9% in the test on KM12 colon; 34.2% in the test on MDA-MB-468 breast.
As for `CN1C(=O)/C(=C/c2ccc(C(=O)Nc3ncc(Cc4ccc(Cl)cc4Cl)s3)cc2)SC1=S`, the growth in the test on SR leukemia was 28.8%; in the test with RPMI-8226 leukemia, 36.3%; in the test with OVCAR-8 ovarian it was 39.3%; in the test with OVCAR-5 ovarian, 46.3%; with OVCAR-4 ovarian it was 53.6%; in the test with SK-OV-3 ovarian it was 53.3%. Moreover, the growth in the test on IGROV1 ovarian is 47.2%; with OVCAR-3 ovarian, 12.9%; in the test on HS 578T breast, 44.3%; in the test on BT-549 breast it was 31.6%; in the test on MDA-MB-435 melanoma it was -4.21% (active); in the test with SW-620 colon, 45.1%. For the same molecule, the growth is 30.6% with MCF7 breast; 29.6% with HCT-116 colon; 40.4% in the test with HCC-2998 colon; 15.5% in the test with KM12 colon; -9.37% (active) in the test with MDA-MB-468 breast.
On to `COc1cc(C2CC(c3cc(OC)c(OC)c(OC)c3)=Nc3c(N)nc(N)nc3N2)ccc1Oc1nc(NCCO)nc(N2CCOCC2)n1` (centres undefined), for which the growth is 93.1% in the test on SR leukemia; 95.5% with RPMI-8226 leukemia; 99.9% in the test with OVCAR-8 ovarian; 106% in the test on OVCAR-5 ovarian; 107% in the test with OVCAR-4 ovarian; 104% in the test with SK-OV-3 ovarian. Further, the growth with IGROV1 ovarian was 104%; with OVCAR-3 ovarian, 107%; with HS 578T breast, 95%; with NCI/ADR-RES ovarian, 97.6%; in the test on BT-549 breast, 116%; with MDA-MB-435 melanoma it was 100%. Further, the growth with SW-620 colon was 103%; in the test with MCF7 breast it was 87.4%; in the test on HCT-116 colon it was 100%; with HCC-2998 colon, 115%; in the test with KM12 colon, 99.9%; with MDA-MB-468 breast, 81.2%.
As for `CCCn1cc(-c2nc(Nc3ccc(C(=O)NCCCCNc4cccc5c4C(=O)N(C4CCC(=O)NC4=O)C5=O)cc3)nc3[nH]ccc23)cn1` (centres undefined), the growth was 25.1% in the test on SR leukemia; 17.5% in the test on RPMI-8226 leukemia; 6.6% (active) in the test on OVCAR-8 ovarian; 54.2% with OVCAR-5 ovarian; 9.82% (active) with OVCAR-4 ovarian; 24.8% in the test on SK-OV-3 ovarian. In addition, the growth in the test with IGROV1 ovarian was 7.36% (active); with OVCAR-3 ovarian, 36.3%; in the test on HS 578T breast, 6.24% (active); in the test on NCI/ADR-RES ovarian it was 95.6%; in the test on BT-549 breast it was -36.1% (active); with MDA-MB-435 melanoma it was 34.2%. Also, the growth in the test on SW-620 colon was 9.12% (active); with HCT-116 colon, 72.3%; with HCC-2998 colon, 5.84% (active); with KM12 colon it was 6.05% (active); in the test on MDA-MB-468 breast it was -36.3% (active).
`O=c1oc2ccc(Br)cc2cc1C1=CSc2nc3sc4c(c3c(=O)n2N=C1)CCCC4`: the growth with SR leukemia is 86.6%; with RPMI-8226 leukemia it was 101%; in the test with OVCAR-8 ovarian it was 99.9%; in the test on OVCAR-5 ovarian, 102%; with OVCAR-4 ovarian it was 86.1%; in the test with SK-OV-3 ovarian, 80.3%. Also, the growth in the test with IGROV1 ovarian is 90.8%; with OVCAR-3 ovarian it was 115%; in the test on HS 578T breast it was 93.1%; in the test on NCI/ADR-RES ovarian, 106%; with BT-549 breast it was 95.4%; in the test on MDA-MB-435 melanoma it was 95.1%. The growth was 108% in the test on SW-620 colon; 96.4% with HCT-116 colon; 125% with HCC-2998 colon; 97.6% in the test on KM12 colon; 104% with MDA-MB-468 breast.
For the molecule `S=c1c2ccccc2nc2n1CCc1c-2[nH]c2ccccc12`, the growth in the test on SR leukemia is 67.7%; with RPMI-8226 leukemia, 89.5%; in the test with OVCAR-8 ovarian it was 28.6%; in the test with OVCAR-5 ovarian it was 86.8%; in the test with OVCAR-4 ovarian, 50.3%; with SK-OV-3 ovarian, 42.2%. The growth in the test with IGROV1 ovarian is 48.2%; with OVCAR-3 ovarian, 67.2%; in the test with HS 578T breast, 8.23% (active); in the test on T-47D breast, 37.2%; in the test with BT-549 breast, 49.9%; in the test with MDA-MB-435 melanoma, 88.6%. Further, the growth with SW-620 colon is 80.9%; with MCF7 breast, 43%; in the test with HCT-116 colon, 48.7%; with HCC-2998 colon, 64.9%; in the test on KM12 colon, 80.9%; in the test on MDA-MB-468 breast, 47.9%.
For `CC(C)Sc1nc(NCCc2c[nH]c3ccccc23)c(C#N)c(-c2ccccc2)n1`, the growth was -17.2% (active) in the test on SR leukemia; 7.27% (active) in the test on RPMI-8226 leukemia; 38% in the test on OVCAR-8 ovarian; 68.7% in the test with OVCAR-5 ovarian; 53.6% in the test on OVCAR-4 ovarian; 70.2% with SK-OV-3 ovarian. Besides, the growth in the test on IGROV1 ovarian is 87.8%; in the test on OVCAR-3 ovarian it was 44.4%; in the test on HS 578T breast, 8.79% (active); in the test with T-47D breast it was -9.65% (active); in the test with BT-549 breast, 55.1%; with MDA-MB-435 melanoma, 48.1%. For the same molecule, the growth in the test on SW-620 colon is -11.6% (active); in the test on MCF7 breast, -22.5% (active); with HCT-116 colon it was 0.232% (active); in the test on HCC-2998 colon, 4.86% (active); in the test on KM12 colon, 6.51% (active); in the test on MDA-MB-468 breast, -4.09% (active).
As to `CCC(C)(C)c1ccc(OCCCCCCN2CCN(c3ccncc3)CC2)cc1`, the growth in the test with SR leukemia was -27.5% (active); in the test on RPMI-8226 leukemia, -44.5% (active); in the test on OVCAR-8 ovarian, 54%; in the test with OVCAR-5 ovarian, 65.7%; in the test on OVCAR-4 ovarian, 47.7%; in the test on SK-OV-3 ovarian, 38.5%. The growth was 49.8% in the test with IGROV1 ovarian; 38% in the test with OVCAR-3 ovarian; -7.9% (active) in the test on HS 578T breast; 19% in the test with NCI/ADR-RES ovarian; -44.2% (active) in the test on BT-549 breast; -0.134% (active) with MDA-MB-435 melanoma. Also, the growth with SW-620 colon is -62% (active); in the test on MCF7 breast it was -58.1% (active); with HCT-116 colon it was -69.3% (active); in the test with HCC-2998 colon, -74.1% (active); with KM12 colon it was 7.93% (active); in the test on MDA-MB-468 breast, -81.5% (active).
